Experimental data: PubChem BioAssay (NCATS)
Inconclusive results are not listed. Active and inactive are the calls of the source. Unless noted, the call rests on the fitted dose curve; in most records, active means well fitted curve in the direction sought with a large enough effect; inconclusive means small, poorly fitted or top-dose-only effect, or another doubt; inactive means no such curve, though single readings can be large; an effect the other way counts as inactive or inconclusive.

Assays:
[1] = target: Lysosomal acid glucosylceramidase (Homo sapiens) (UniProt P04062); experiment: Glucocerebrosidase-p2 (AID 348; in the data active means potency below about 10 µM; further: potency means the concentration at half of the fitted maximal effect); conditions: purified GBA, blue fluorogenic substrate, 40 min
Outline: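 Normal human glucocerebrosidase (0.2 nM) with blue fluorogenic substrate (80 uM final) in citrate/phosphate pH 5.9 with 10mM sodium taurocholate, 0.01% tween-20; 40 min RT, NaOH/glycine stop; fluorescence Ex 365/Em 440; AC50 from a titration from 0.6 nM upwards.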

[2] = AP1 Signaling Pathway (AID 357; active means well fitted curve in either direction with a large enough effect, not every such curve was filed as active;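 further: ME-180 reporter cells stimulated with EGF at its EC50 level; on the % scale 0 is the no-effect control and ±100 the full control effect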); conditions: ME-180 AP-1-bla reporter, EGF-induced, beta-lactamase ratio, 5 h; at 7.69 µM (top of the series) unless noted
Outline: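 Cells are seeded overnight, exposed to compound titrations and an EC50 level of EGF for 5 hours at 37 °C, then loaded with CCF4 dye for 2.5 hours. Beta-lactamase activity under the AP-1 element is read as a blue/green ratio.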

[3] = target: Cytochrome P450 1A2 (Homo sapiens) (UniProt P05177); experiment: p450-cyp1a2 (AID 410; calls by dose curve; further: potency means the concentration at half of the fitted maximal effect)
Outline: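 O-Demethylation of luciferin 6' methyl ether by human CYP1A2 is monitored as luciferase luminescence. Substrate sits at Km (100uM); enzyme is 20nM. Values are scaled to 57 uM furafylline as maximal inhibition.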

[4] = NFAT Signaling Pathway (AID 444; active means well fitted curve in either direction with a large enough effect, not every such curve was filed as active;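 further: carbachol stimulus at about its EC50 of 1 µM final; on the % scale 0 is the no-effect control and ±100 the full control effect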); conditions: Jurkat NFAT-bla M1, carbachol, beta-lactamase ratio, 5 h; at 7.69 µM (top of the series) unless noted
Outline: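 Read-out: CCF4 FRET ratio (460 nm/530 nm) after 1 h RT dye loading, used for %activity and AC50 from titration series. Cells: Jurkat NFAT-β-lactamase/M1 line, treated with compound plus 1 uM carbachol for 5 h, 37 °C.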

[5] = Stat Signaling Pathway (AID 446; active means well fitted curve in either direction with a large enough effect, not every such curve was filed as active;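 further: ME-180 cervical cancer cells given 40 pM IL-6 alongside compound; SIE-controlled beta-lactamase reporter measured as 460/530 nm FRET emission ratio; on the % scale 0 is the no-effect control and ±100 the full control effect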); conditions: ME-180 (cervical carcinoma) SIE beta-lactamase reporter, IL-6 stimulated, 5 h; at 7.69 µM (top of the series) unless noted
Outline: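 FRET read-out (405 nm excitation, 460/530 nm emission) of a beta-lactamase reporter under a STAT-inducible element in ME-180 cervical carcinoma cells. Cells with compound receive 40 pM IL-6 for 5 h. Values are normalised to AC90 stimulation and AC90 JAK-inhibitor controls.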

[6] = target: Glucocorticoid receptor (Homo sapiens) (UniProt P04150); experiment: GR-GFP Redistribution (AID 450;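 active means compounds whose dose series gives a full or clear partial fitted curve of increased nuclear translocation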; further: potency means the concentration at half of the fitted maximal effect); conditions: U2OS GR-GFP nuclear translocation, laser cytometry, 2 h
[7] = target: Glucocorticoid receptor (Homo sapiens) (UniProt P04150); experiment: GR-EFC Redistribution (AID 451; calls by dose curve; further: potency means the concentration at half of the fitted maximal effect); conditions: CHO-K1 GR-EFC translocation, beta-gal luminescence, 2 h
Outline: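 Translocation of GR-ED fusion to nuclear EA restores b-gal, read by luminescence after 1 h room-temperature detection. Engineered CHO-K1 biosensor cells, 1,000/well, exposed 2 h at 37 C to titrations up to 46 uM final.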

[8] = target: Cytochrome P450 3A4 (Homo sapiens) (UniProt P08684); experiment: qHTS Assay for Inhibitors and Substrates of Cytochrome P450 3A4 (AID 884); further: nearly all actives have a fitted effect of over 50% in size; further: potency means the concentration at half of the fitted maximal effect
Outline: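 Luminescent readout of luciferin produced by CYP3A4 (20 nM) dealkylation of Luciferin-PPXE, 25 uM (its KM). NADPH-driven reaction ran 60 min at RT after 10 min compound preincubation; data scaled to 57 uM ketoconazole as 100% inhibition.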

[9] = target: Cytochrome P450 3A4 (Homo sapiens) (UniProt P08684); experiment: qHTS Assay for Activators of Cytochrome P450 3A4 (AID 885); further: nearly all actives have a fitted effect of over 65% in size
Outline: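 Luminescent readout of luciferin formed from 25 uM Luciferin-PPXE (KM level) by 20 nM CYP3A4 in 200 mM KPO4, with 60 min NADPH-driven reaction at room temperature after 10 min compound exposure. Ketoconazole (57 uM) defined 100% inhibition.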

[10] = Confirmation and Secondary Assay for Modulators of Hemoglobin Beta Chain Splicing at IVS2 654 locus (AID 910);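 further: HeLa cells stably carrying EGFP split by mutant beta-globin IVS2-654 intron; per-well total GFP intensity by laser scanning cytometry after 2-day treatment; % of control where 0% means no effect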
Outline: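 Readout: per-well total peak green fluorescence (488 nm ex, 500–520 nm em) from objects 5–250 µm, reflecting correct splicing of an EGFP-654 reporter. Compounds were applied for 2 days at 37 °C to overnight-plated HeLa EGFP-654 cells; controls were DMSO and 500 nM IVS2-654 PNA.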

[11] = Confirmation and Secondary Assay for Modulators of Hemoglobin Beta Chain Splicing at IVS2 705 locus (AID 930);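 further: HeLa cells stably expressing the EGFP-705 splicing reporter; GFP fluorescence per well restored by corrected splicing of the IVS2-705 intron in EGFP; % of control where 0% means no effect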
Outline: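 First, HeLa EGFP-705 cells are seeded at 500/well in Optimem with 2% FCS and left overnight. Next, compound or DMSO is added for 2 days. Finally wells are laser-scanned and total peak GFP intensity scored.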

[12] = qHTS Assay for Lipid Storage Modulators (AID 1519; calls by dose curve); conditions: Drosophila S3 cells, BODIPY lipid droplet/cell ratio, laser cytometry, cells loaded with oleic acid; for activity change, negative = inhibition: at 57.5 µM (top of the series)
Outline: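 Cells seeded at 5,000 per well were treated with compounds over a concentration series and loaded with oleic acid (400 uM, as added). Lipid droplet fluorescence (488 nm excitation, 500-530 nm channel) was read by laser-scanning cytometry and normalized to 20 uM Triacsin C.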

[13] = target: Mitogen-activated protein kinase 10 (Mus musculus) (UniProt Q61831); experiment: JNK3 AlphaScreen Assay (AID 530; active means well fitted curve in either direction with a large enough effect, not every such curve was filed as active;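 further: kinase came from lysate of stimulated human HepG2 cells; signal reports phosphorylation of biotinylated GST-cJun 1-79 at Ser73 with 10 µM ATP; on the % scale 0 is the no-effect control and ±100 the full control effect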)
Outline: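 qHTS titrations with 15 min compound pre-incubation before adding ATP (10 uM final). Read-out: AlphaScreen of Ser73-phosphorylated biotin-GST-cJun using HepG2 lysate JNK3 activated by IL-1β and TNFα.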

[14] = target: 3',5'-cyclic-AMP phosphodiesterase 4B (Homo sapiens) (UniProt Q07343); experiment: qHTS Assay for Inhibitors of PDE-IV (AID 607; active means well fitted activation curve with a large enough effect in the main read-out, with a control signal flat, not every such curve was filed as active; further: % of control where 0% means no effect)
Outline: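 Cell-based read-out of cAMP via a modified cyclic nucleotide-gated channel and membrane potential dye (535/590 nm) in HEK293 cells expressing PDE4 endogenously. Compounds tested up to 22.9 uM final; 100 uM RO 20-1724 reference.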

[15] = target: Dual specificity protein kinase CLK4 (Homo sapiens) (UniProt Q9HAZ1); experiment: qHTS Assay for Inhibitors of CDC-like Kinase 4 (Kinase-Glo Assay) (AID 1770); further: nearly all actives have a fitted effect of over 65% in size; further: potency means the concentration at half of the fitted maximal effect
Outline: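 25 nM Clk4 with 100 uM RS repeat peptide and 1 uM ATP (final) in Tris pH7.5, 10 mM MgCl2, 4.5 h at room temperature. Remaining ATP measured by Kinase-Glo luciferase luminescence.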

[16] = target: Dual specificity protein kinase CLK4 (Homo sapiens) (UniProt Q9HAZ1); experiment: qHTS Assay for Inhibitors of CDC-like Kinase 4 (ADP-Glo Assay) (AID 1771); further: nearly all actives have a fitted effect of over 70% in size; further: potency means the concentration at half of the fitted maximal effect
Outline: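 Compounds are pin-transferred onto substrate mix (100 uM RS peptide, 1 uM ATP), then 25 nM Clk4 is added. After 1 hr at room temperature, ADP-Glo reagent runs 45 min, detection reagent 30 min, then luminescence is read.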

[17] = target: Dual specificity protein kinase CLK4 (Homo sapiens) (UniProt Q9HAZ1); experiment: qHTS Assay for Inhibitors of CDC-like Kinase 4 (ADP-FP Assay) (AID 1795); further: nearly all actives have a fitted effect of over 60% in size; further: potency means the concentration at half of the fitted maximal effect
Outline: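 Recombinant Clk4 (6.25 nM) phosphorylated 100 uM RS repeat peptide with 1 uM ATP in 25 mM Tris pH 7.5, 10 mM MgCl2, 0.5 mM EGTA, 2.5 mM DTT, 0.01% Triton X-100 for 1 h. ADP was detected by Transcreener ADP2 competitive fluorescence polarization after 30 min at room temperature.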

[18] = target: Ubiquitin carboxyl-terminal hydrolase 1 (Homo sapiens) (UniProt O94782); experiment: Inhibitors of USP1/UAF1: Pilot qHTS (AID 504865);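 further: rhodamine fluorescence freed from ubiquitin-rhodamine substrate followed over time; top concentration of the series differs between compounds; on the % scale 0 is the no-effect control and ±100 the full control effect; nearly all actives have a fitted effect of over 35% in size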
Outline: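 USP1/UAF1 complex at 1 nM preincubated 15 min at room temperature with compound, then Ub-Rho substrate added at 150 nM final. Fluorescence (480/540 nm) read kinetically in 50 mM HEPES pH 7.8, 0.5 mM EDTA, 1 mM TCEP, 0.1 mg/ml BSA, 0.01% Tween-20.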

[19] = target: Rap guanine nucleotide exchange factor 3 (Homo sapiens) (UniProt O95398); experiment: Confirmatory qHTS for agonist of cAMP-regulated guanine nucleotide exchange factor 3 (EPAC1) (AID 1645881);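 further: EPAC1 catalysed release of BODIPY-GDP from Rap1B seen as fluorescence loss; 100% = effect of cAMP agonist control; nearly all actives have a fitted effect of over 75% in size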
[20] = target: Rap guanine nucleotide exchange factor 4 (Homo sapiens) (UniProt Q8WZA2); experiment: Confirmatory qHTS for agonist of cAMP-regulated guanine nucleotide exchange factor 4 (EPAC2) (AID 1645884);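 further: nucleotide exchange releases bodipy-GDP from Rap1 and this lowers its fluorescence; on the % scale 0 is the no-effect control and ±100 the full control effect; nearly all actives have a fitted effect of over 65% in size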
[21] = target: Rap guanine nucleotide exchange factor 4 (Homo sapiens) (UniProt Q8WZA2); experiment: Confirmatory qHTS for antagonist of cAMP-regulated guanine nucleotide exchange factor 4 (EPAC2) (AID 1645885); further: potency means the concentration at half of the fitted maximal effect; nearly all actives have a fitted effect of over 25% in size
[22] = measured here: cell count channel max response
[23] = measured here: lipid channel max response

Cytochrome P450 1A2 (Homo sapiens), sequence (P05177 whole entry, looked up): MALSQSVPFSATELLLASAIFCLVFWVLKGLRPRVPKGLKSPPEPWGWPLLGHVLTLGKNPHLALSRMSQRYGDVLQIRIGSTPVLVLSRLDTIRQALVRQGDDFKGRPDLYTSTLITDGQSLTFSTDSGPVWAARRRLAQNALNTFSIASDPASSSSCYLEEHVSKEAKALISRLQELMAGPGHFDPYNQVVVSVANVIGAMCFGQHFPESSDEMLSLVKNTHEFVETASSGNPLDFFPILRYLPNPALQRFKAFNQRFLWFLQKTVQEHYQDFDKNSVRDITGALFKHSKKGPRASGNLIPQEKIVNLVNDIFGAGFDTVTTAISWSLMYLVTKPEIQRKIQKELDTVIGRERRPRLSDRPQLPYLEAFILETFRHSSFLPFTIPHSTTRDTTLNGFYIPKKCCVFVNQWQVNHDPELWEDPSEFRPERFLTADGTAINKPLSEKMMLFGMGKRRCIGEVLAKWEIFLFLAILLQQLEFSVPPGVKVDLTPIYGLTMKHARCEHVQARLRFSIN
Cytochrome P450 3A4 (Homo sapiens), sequence (P08684 whole entry, looked up): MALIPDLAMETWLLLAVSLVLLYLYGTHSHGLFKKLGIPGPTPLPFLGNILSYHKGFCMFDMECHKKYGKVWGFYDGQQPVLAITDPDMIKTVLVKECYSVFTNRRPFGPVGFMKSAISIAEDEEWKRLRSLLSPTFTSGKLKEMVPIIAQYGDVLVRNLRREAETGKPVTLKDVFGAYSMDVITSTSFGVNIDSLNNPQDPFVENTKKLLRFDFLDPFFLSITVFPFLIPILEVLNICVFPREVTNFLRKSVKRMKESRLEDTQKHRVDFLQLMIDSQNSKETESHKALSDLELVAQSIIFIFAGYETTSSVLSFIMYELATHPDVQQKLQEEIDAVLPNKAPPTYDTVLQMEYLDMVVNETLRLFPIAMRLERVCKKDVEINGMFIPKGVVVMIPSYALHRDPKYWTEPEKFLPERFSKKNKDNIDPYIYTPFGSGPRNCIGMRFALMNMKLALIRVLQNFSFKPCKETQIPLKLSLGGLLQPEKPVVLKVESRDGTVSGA
Lysosomal acid glucosylceramidase (Homo sapiens), sequence (P04062 whole entry, looked up): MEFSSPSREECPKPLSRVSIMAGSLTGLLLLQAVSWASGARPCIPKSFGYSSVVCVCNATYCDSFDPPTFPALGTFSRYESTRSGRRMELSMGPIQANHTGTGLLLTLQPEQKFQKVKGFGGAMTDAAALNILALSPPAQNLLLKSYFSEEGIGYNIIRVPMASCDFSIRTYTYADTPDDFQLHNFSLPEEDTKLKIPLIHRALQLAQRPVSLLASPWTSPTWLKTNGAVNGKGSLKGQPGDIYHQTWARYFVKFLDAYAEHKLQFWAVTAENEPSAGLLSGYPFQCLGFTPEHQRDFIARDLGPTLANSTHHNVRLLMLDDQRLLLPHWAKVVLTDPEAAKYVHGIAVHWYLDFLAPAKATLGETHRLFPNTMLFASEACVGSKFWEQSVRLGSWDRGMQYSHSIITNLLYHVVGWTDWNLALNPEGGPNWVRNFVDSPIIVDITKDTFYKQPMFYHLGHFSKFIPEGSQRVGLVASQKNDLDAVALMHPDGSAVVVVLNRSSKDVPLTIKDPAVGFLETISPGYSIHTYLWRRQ
Glucocorticoid receptor (Homo sapiens), sequence (P04150 whole entry, looked up, the tested form may be a part): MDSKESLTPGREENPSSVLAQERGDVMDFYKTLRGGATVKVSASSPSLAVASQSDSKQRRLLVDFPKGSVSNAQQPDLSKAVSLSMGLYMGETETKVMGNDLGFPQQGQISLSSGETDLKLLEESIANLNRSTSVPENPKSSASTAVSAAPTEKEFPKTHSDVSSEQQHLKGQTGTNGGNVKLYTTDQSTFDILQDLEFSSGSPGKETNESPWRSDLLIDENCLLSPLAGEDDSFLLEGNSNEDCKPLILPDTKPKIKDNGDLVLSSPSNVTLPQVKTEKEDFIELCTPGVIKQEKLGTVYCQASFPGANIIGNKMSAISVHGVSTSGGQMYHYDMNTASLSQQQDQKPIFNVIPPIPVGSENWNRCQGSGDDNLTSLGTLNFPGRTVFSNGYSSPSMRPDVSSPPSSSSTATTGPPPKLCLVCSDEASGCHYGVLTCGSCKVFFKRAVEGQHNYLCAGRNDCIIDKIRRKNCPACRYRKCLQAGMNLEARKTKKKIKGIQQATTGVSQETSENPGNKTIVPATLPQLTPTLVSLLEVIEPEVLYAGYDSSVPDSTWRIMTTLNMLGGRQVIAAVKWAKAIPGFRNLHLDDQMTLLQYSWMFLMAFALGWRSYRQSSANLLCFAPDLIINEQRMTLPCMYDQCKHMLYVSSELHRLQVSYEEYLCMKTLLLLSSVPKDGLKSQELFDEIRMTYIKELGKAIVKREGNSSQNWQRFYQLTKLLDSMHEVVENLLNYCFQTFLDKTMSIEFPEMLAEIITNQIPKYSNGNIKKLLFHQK
Dual specificity protein kinase CLK4 (Homo sapiens), sequence (Q9HAZ1 whole entry, looked up): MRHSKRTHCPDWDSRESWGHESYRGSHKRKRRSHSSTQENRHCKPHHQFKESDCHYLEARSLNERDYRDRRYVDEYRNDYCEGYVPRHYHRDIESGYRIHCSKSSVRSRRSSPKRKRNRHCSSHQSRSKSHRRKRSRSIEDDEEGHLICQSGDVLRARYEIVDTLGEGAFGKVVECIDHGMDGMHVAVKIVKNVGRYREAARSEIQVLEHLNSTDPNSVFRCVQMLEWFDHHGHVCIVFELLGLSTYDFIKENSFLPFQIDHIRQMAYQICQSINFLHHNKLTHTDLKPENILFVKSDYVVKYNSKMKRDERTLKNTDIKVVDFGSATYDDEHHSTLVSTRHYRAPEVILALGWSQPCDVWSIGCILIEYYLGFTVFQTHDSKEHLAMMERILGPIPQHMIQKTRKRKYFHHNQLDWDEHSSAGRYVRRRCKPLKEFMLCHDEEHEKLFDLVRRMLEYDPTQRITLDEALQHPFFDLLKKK
Ubiquitin carboxyl-terminal hydrolase 1 (Homo sapiens), sequence (O94782 whole entry, looked up): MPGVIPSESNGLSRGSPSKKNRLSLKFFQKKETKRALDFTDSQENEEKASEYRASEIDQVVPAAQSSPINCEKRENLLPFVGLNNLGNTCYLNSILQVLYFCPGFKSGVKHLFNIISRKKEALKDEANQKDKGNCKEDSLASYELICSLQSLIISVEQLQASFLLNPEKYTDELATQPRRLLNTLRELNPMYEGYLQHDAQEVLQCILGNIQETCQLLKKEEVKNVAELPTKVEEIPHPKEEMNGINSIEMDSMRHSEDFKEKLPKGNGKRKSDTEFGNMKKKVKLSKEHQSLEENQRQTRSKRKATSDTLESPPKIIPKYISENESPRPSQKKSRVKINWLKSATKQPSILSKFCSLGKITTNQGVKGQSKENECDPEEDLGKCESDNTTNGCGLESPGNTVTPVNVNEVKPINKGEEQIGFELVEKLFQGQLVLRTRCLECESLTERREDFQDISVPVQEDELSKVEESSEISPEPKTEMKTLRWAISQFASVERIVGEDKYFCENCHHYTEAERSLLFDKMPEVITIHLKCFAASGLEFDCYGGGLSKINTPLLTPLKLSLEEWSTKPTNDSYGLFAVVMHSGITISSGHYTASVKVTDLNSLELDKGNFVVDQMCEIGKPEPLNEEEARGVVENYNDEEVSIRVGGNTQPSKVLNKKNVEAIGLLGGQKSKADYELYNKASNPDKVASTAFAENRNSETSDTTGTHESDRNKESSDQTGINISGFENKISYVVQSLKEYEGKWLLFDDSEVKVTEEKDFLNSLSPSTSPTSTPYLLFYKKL
Rap guanine nucleotide exchange factor 4 (Homo sapiens), sequence (Q8WZA2 whole entry, looked up): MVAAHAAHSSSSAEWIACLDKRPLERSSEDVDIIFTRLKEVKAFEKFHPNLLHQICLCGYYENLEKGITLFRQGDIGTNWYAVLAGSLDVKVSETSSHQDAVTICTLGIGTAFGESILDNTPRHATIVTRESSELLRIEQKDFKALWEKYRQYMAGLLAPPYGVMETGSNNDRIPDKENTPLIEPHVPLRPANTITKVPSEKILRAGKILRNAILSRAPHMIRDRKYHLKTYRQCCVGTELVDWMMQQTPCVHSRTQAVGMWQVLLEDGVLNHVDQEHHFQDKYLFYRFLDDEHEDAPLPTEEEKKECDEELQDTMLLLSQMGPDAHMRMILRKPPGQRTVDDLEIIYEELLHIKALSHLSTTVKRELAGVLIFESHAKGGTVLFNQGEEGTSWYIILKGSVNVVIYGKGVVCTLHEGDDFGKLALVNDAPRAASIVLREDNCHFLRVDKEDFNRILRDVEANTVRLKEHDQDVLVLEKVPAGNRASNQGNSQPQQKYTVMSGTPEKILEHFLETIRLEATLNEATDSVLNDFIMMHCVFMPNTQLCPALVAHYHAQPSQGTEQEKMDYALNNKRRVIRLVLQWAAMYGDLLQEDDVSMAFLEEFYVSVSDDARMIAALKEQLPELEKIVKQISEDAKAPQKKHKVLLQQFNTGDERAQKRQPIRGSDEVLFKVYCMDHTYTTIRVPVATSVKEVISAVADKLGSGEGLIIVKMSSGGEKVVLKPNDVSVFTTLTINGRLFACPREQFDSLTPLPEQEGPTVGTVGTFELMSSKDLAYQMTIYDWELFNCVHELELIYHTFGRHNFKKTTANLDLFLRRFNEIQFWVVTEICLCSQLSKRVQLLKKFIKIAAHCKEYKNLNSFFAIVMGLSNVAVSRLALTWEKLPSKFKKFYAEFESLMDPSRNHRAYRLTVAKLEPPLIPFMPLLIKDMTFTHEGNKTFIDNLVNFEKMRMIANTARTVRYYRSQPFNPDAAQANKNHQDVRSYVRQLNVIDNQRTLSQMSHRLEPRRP

CN(C)c1ccc(-c2cncnc2NCc2cccs2)cc1
active: Potency [3] 0.398 µM | Potency [8] 0.794 µM
15.4%: max response [12, 23]
4.82%: max response [12, 22]
inactive: Potency [1] > 11.4 µM | activity change, negative = inhibition [2] -15.1% | activity change, negative = inhibition [4] 2.25% | activity, negative = inhibition [5] -0.237% | Potency [6] > 46 µM | Potency [7] > 46 µM | Potency [9] | outcome [10] | outcome [11] | activity change, negative = inhibition [12] 7.98%

CN(C)c1ncnc2ccc(-c3cccnc3)cc12
active: Potency [3] 0.2 µM | Potency [15] 7.94 µM | Potency [16] 7.08 µM | Potency [17] 12.6 µM
inactive: Potency [1] > 11.4 µM | activity change, negative = inhibition [2] -15% | activity, negative = inhibition [5] 9.76% | Potency [6] > 46 µM | Potency [7] > 46 µM | outcome [13] | Potency [14] | Potency [9] | activity change, negative = inhibition [12] 3.37% | Potency [18]
4.52%: max response [12, 22]
7.15%: max response [12, 23]

O=c1c(-c2ccc(F)cc2)nc2cnc(Oc3cccc(Cl)c3)nc2n1C1CC1
-8.94%: max response [12, 22]
-12.9%: max response [12, 23]
inactive: Potency [1] > 11.4 µM | activity change, negative = inhibition [2] 25.5% | activity change, negative = inhibition [4] 16.4% | activity, negative = inhibition [5] -8.35% | Potency [6] > 9.22 µM | Potency [7] > 46 µM | outcome [13] | Potency [14] | activity change, negative = inhibition [12] 0.37% | Potency [15] | Potency [16] | Potency [17] | Potency [18]
active: Potency [3] 0.316 µM

Cn1c(=O)c(-c2ccc(Cl)cc2)nc2cnc(Oc3cccc(Cl)c3)nc21
active: Potency [3] 0.251 µM
11.8%: max response [12, 22]
inactive: Potency [1] > 11.4 µM | activity change, negative = inhibition [2] -7.62% | activity change, negative = inhibition [4] -6.5% | activity, negative = inhibition [5] -0.313% | Potency [6] > 9.22 µM | Potency [7] > 46 µM | outcome [13] | Potency [14] | Potency [8] | activity change, negative = inhibition [12] 5.31% | Potency [15] | Potency [16] | Potency [17] | Potency [18]
14.2%: max response [12, 23]

COc1cc(O)c2c(=O)cc(C)oc2c1CC=C(C)C
7.83%: max response [12, 22]
active: Potency [21] 22.1 µM
inactive: Potency [9] | outcome [10] | outcome [11] | activity change, negative = inhibition [12] 15% | outcome [19] | outcome [20]
11.5%: max response [12, 23]

CCNc1ncc2nc(-c3ccc(OC)cc3)c(=O)n(CCOC)c2n1
20.7%: max response [12, 22]
27.3%: max response [12, 23]
active: Potency [3] 1.26 µM
inactive: activity change, negative = inhibition [2] -6.96% | activity change, negative = inhibition [4] 6.8% | activity, negative = inhibition [5] -11.3% | Potency [6] > 9.22 µM | Potency [7] > 46 µM | outcome [13] | Potency [14] | Potency [9] | activity change, negative = inhibition [12] 4.42% | Potency [15] | Potency [16] | Potency [17] | Potency [18]
